Records with an inconclusive call do not appear. Active and inactive are the calls of the source. Calls come from the whole dose curve; as a rule, active = well fitted curve in the direction sought with a large enough effect; inconclusive = small, poorly fitted or top-dose-only effect, or another doubt; inactive = no such curve, though single readings can be large or run the other way.
Each compound was assayed against Polyunsaturated fatty acid lipoxygenase ALOX15 (Homo sapiens) (UniProt P16050) (assay: Counterscreen qHTS for inhibitors of human arachidonate 12S-lipoxygenase (ALOX12): ALOX15 Assay). Details: purified ALOX15 enzyme activity; series mostly up to 110 µM.
Chain of Polyunsaturated fatty acid lipoxygenase ALOX15 (Homo sapiens) (P16050 whole entry, looked up): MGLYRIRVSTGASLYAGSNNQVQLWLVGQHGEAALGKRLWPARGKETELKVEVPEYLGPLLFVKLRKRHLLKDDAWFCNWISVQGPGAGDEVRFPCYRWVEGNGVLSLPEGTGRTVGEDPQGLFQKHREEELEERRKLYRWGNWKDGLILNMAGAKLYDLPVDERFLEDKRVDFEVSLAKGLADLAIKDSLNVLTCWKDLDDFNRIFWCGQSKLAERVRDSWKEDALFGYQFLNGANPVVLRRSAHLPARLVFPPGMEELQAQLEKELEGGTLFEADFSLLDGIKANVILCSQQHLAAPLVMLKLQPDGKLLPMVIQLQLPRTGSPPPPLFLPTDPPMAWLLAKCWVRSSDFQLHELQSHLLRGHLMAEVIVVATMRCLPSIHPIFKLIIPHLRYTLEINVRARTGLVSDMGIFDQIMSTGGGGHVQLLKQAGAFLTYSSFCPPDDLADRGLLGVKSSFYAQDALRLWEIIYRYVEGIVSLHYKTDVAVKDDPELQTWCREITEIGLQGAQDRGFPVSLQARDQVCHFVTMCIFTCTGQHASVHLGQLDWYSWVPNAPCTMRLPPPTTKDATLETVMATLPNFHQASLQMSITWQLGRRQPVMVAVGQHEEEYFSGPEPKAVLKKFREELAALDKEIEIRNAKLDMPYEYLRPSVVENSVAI
Procedure, shortened: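 Xylenol orange–ferric complex formation, read as the 573 nm to 405 nm absorbance ratio, tracks product from 50 uM arachidonic acid turned over for 30 min at RT. Enzyme is 40 nM ALOX15, pH 7.5 HEPES buffer, compound-preincubated 15 min.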

Compound	outcome
CN1CC(=O)N(C2CCNC2)Cc2c1ncnc2N1CCC(N2CCCCC2)CC1 (stereo not drawn)	inactive
CN1CC(=O)N(C2CCNCC2)Cc2c1ncnc2N1CCC(N2CCOCC2)CC1	inactive
CN1CC(=O)N(C2CCCNCC2)Cc2c1ncnc2N1CCN(c2ncccn2)CC1 (stereo not drawn)	inactive
FC(F)(F)c1cccc(C2=NOC3(CCN(Cc4ccsc4)C3)C2)c1 (stereo not drawn)	inactive
O=C1NCc2ccccc2CC12CCN(Cc1ccc(F)cc1O)C2 (stereo not drawn)	inactive
O=C(NC1CCCCC1)N1CCC(c2nnc3n2CCNC3)CC1	inactive
NCc1ccc(-c2cccc(O)c2)cc1	inactive
O=C1NCc2ccccc2CC12CCN(Cc1cccc(Br)c1)C2 (stereo not drawn)	inactive
O=C1NCc2ccccc2CC12CCCN2Cc1ccc(Cl)s1 (stereo not drawn)	inactive
NCC(=O)N1CCC2(CC1)CN(C(=O)c1ccc(Cl)cc1)CCO2	inactive
COc1cccc([S+](=O)([O-])N2CCCC3(CC(c4cccnc4)=NO3)C2)c1 (stereo not drawn)	inactive
CCc1nc2c(c(-c3ccc(OC)cc3)n1)CCN(Cc1ccc(C(F)(F)F)cc1)CC2	inactive
O=C(C1CCCC1)N1Cc2ccccc2CC2(CCN(Cc3cccnc3)C2)C1 (stereo not drawn)	inactive
O=C1NC2(Cc3ccccc31)CN(C(=O)c1ccc3c(c1)OCO3)C2	inactive
O=C(N1CCCCC1)N1CCCC1c1nnc2n1CCNC2 (stereo not drawn)	inactive
O=Cc1ccc(-c2ccc(O)cc2)cc1	inactive
COCCNc1nc2c([S+](=O)([O-])c3cc(OC)ccc3OC)nnn2c2ccccc12	inactive
O=C1c2ccccc2CN1C1CCN(Cc2cccc3ccccc23)CC1	inactive
N#Cc1ccc(CN2CCn3c(nn(-c4cccc(Cl)c4)c3=O)C2)cc1	inactive

Compound	outcome
CSc1ccc(-c2ccc(C(=O)O)cc2)cc1	inactive
Cc1cc(C(=O)NC2CCCC2)c2c(C3CCNC3)noc2n1 (stereo not drawn)	inactive
COc1cc(CN2CCC3(Cc4ccccc4CNC3=O)C2)cc(OC)c1 (stereo not drawn)	inactive
O=C(NCc1ccc(Cl)nc1)c1cnn2c1CN(C(=O)c1ccccc1)CC2	inactive
CC1C=CC(C)N1c1ncnc2c1CN(C1CCNCC1)C(=O)CN2C (stereo not drawn)	inactive
Nc1ccc(CN2CCCC3(Cc4ccccc4CNC3=O)C2)cc1 (stereo not drawn)	inactive
COc1ccc(-c2cc(C(=O)NCC(C)C)c3c(C)nn(-c4ccccc4)c3n2)cc1	inactive
O=C(c1cc(C2CC2)nc2onc(C3CCCN3)c12)N1CCC(F)CC1 (stereo not drawn)	inactive
CN1CC(=O)N(c2cccc(F)c2)Cc2c(NC3CCNCC3)ncnc21	inactive
CCCC(=O)N1Cc2ccccc2CC2(CCCN(CC3CCNC3)C2)C1 (stereo not drawn)	inactive
COc1ccc(CC(=O)N2Cc3ccccc3CC3(CCCN(C)C3)C2)cc1 (stereo not drawn)	inactive
CN1CCC(C(=O)N2Cc3ccccc3CC3(CCCN(CC4CCNC4)C3)C2)CC1 (stereo not drawn)	inactive
O=C1NCc2ccccc2CC12CCCN2Cc1ccc(Cl)cc1 (stereo not drawn)	inactive
CC(CO)Nc1ncnc2c1CN(C1CCCNC1)C(=O)CN2C (stereo not drawn)	inactive
COc1ccc(-c2nc(C3CC3)nc3c2CN([S+](=O)([O-])c2ccccc2)CC3)cc1	inactive
O=C(N1CCCCC1)N1CCCC(c2nnc3n2CCNC3)C1 (stereo not drawn)	inactive
C/C(=C\c1ccccc1)CN1CCCC12Cc1ccccc1CNC2=O (stereo not drawn)	inactive
Cc1ccc(CN2CCC3(Cc4ccccc4CNC3=O)C2)cc1C (stereo not drawn)	inactive
CCc1ccc(CN2CCC3(CC2)Cc2ccccc2CNC3=O)s1	inactive

From PubChem BioAssay AID1671192 (National Center for Advancing Translational Sciences (NCATS), 2021)
